PubChem BioAssay AID777 (Sanford-Burnham Center for Chemical Genomics, 2007)
The whole screen tested about 96,000 compounds, of which about 19,000 (20%) were called active. The list is a sample of the results. Unmarked numbers belong to inactive results.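 Rule for the calls: active = blocking of liver enzyme CYP2C9 beyond about 50% at 5 µM (limit read from the data); inactive = the rest.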

These compounds were tested against Cytochrome P450 2C9 (Homo sapiens) (UniProt P11712) (assay: blockers of cytochrome P450 2C9 activity – biochemical, luminescence, ADME assay, primary screen (AID 777)). Conditions: CYP2C9 Supersomes, luciferin-H conversion, at 5 µM, hits give high values.
Sequence of Cytochrome P450 2C9 (Homo sapiens) (P11712 whole entry, looked up): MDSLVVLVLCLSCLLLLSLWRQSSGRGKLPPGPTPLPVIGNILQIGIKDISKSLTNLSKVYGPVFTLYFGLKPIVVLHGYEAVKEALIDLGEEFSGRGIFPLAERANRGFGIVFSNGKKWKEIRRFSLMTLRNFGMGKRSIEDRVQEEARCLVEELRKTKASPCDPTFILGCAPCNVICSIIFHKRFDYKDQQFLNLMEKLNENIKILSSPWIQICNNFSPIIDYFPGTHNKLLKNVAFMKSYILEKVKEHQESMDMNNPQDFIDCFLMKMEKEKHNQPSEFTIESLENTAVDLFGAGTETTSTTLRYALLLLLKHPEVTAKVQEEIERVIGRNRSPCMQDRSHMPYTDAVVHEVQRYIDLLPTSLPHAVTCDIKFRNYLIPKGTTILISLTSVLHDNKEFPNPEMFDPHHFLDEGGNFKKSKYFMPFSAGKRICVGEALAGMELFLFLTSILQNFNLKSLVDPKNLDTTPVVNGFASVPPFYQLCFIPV
Work on `Cc1ccc(-c2ccc(=O)n(CC(=O)NCCCN3CCCCC3)n2)cc1` yielded an inhibition of 14%.
In the case of `CCC(=O)NC(Nc1nc2ccc(C)cc2s1)(C(=O)OC)C(F)(F)F` (stereo unspecified), the inhibition is reported as 97% (active).
`Cc1ccc(-c2nnc(SC(C)C#N)n2N)cc1` (stereo unspecified) gave an inhibition of 1.1%.
For `Cc1ccc(C)c(S(=O)(=O)n2cnc3ccccc32)c1`, the inhibition was -14.6%.
For `CCC(=NC1CC(C)(C)NC(C)(C)C1)C1=C(O)CC(C)(C)CC1=O`, the inhibition was 13.4%.
Work on `O=c1oc2cc(O)ccc2cc1-c1ccc(F)cc1` yielded an inhibition of 27.8%.
`COC(=O)c1ccccc1NC(=O)C1CCN(S(=O)(=O)c2cc(OC)ccc2OC)CC1` was tested, and the inhibition was 92.2% (active).
`Cc1cc(NC(=O)CS(=O)(=O)c2cn(C)c3ccccc23)no1` showed an inhibition of -20.5%.
Work on `O=C(Nc1ccc(S(=O)(=O)N2CCCC2)cc1Cl)C1=COCCO1` yielded an inhibition of 19.8%.
Compound `CS(=O)(=O)N(CC(=O)N1CCN(Cc2ccccc2)CC1)c1ccc2c(c1)OCCO2` has an inhibition of -0.9%.
In the case of `O=C(Nc1ncc2c(n1)CC(c1ccco1)CC2=O)c1ccc(Cl)cc1` (stereo unspecified), the inhibition is reported as 31.2%.
For `CCSc1ccccc1C(=O)NCc1ccc(OC)cc1`, the inhibition was 53.8% (active).
`CCn1ncc(Br)c1C(=O)Nc1cc(C)ccc1F` was tested, and the inhibition was -6.9%.
Work on `O=C(CCSc1ccccc1)NCCSc1ccccn1` yielded an inhibition of 41.7%.
In the case of `COc1ccc(-n2nc3c(c2NC(=O)Cc2cccc(C)c2)CS(=O)C3)cc1` (stereo unspecified), the inhibition is reported as -1.9%.
With `COC(=O)c1ccccc1Sc1c(/C=N/OCc2ccc(Cl)cc2)c(C(F)(F)F)nn1C` the inhibition was 89.6% (active).
`CC1=C(C(=O)OCc2ccccc2)C(c2ccco2)n2ncnc2N1` (stereo unspecified) showed an inhibition of 17.6%.
Compound `C[C@@H](Nc1nc(-c2ccccc2)nc2c1oc1ccccc12)C(=O)O` has an inhibition of 11.2%.
`CCOC(=O)N1CCN(C(=O)COc2ccc(Br)cc2)CC1` was tested, and the inhibition was -4.3%.
`CCOC(=O)N1CCN(C(=O)c2ccc3c(c2)N(Cc2ccc(C)cc2)CCS3)CC1` was tested, and the inhibition was 32.3%.
`COc1ccc(Cl)cc1NC(=O)CN(C)C(=O)CNC(=O)C12CC3CC(CC(C3)C1)C2` showed an inhibition of 44.8%.
With `Oc1c(C(c2ccccn2)N2CCOCC2)ccc2cccnc12` (stereo unspecified) the inhibition was -11.4%.
`CCCC(=O)Nc1ccccc1N1CCN(C(=O)c2ccccc2)CC1` gave an inhibition of 35.7%.
With `CCc1nnc(NS(=O)(=O)c2ccc(N=Cc3c(C)[nH]n(-c4ccc(C)cc4)c3=O)cc2)s1` the inhibition was 17%.
Work on `CC1CCCCC1NC(=O)CCS(=O)(=O)c1cccc2nonc12` (stereo unspecified) yielded an inhibition of 7.9%.
`COc1ccccc1NC(=O)CSc1nnc(Cc2cccn2C)n1-c1ccc(F)cc1` was tested, and the inhibition was 62.7% (active).
In the case of `CN1C(=O)c2ccccc2C(C(=O)NCCCN2CCCC2)C1c1c[nH]c2ccccc12` (stereo unspecified), the inhibition is reported as 4.5%.
For `Cn1c(Cn2nnc3ccccc32)nnc1SCC(=O)c1ccccc1F`, the inhibition was 28.6%.
Compound `CCOC(=O)N1CCN(CC(=O)c2c(C)[nH]c3ccccc23)CC1` has an inhibition of -60.1%.
With `COc1ccc(CCNC(=O)c2ccco2)cc1` the inhibition was 8.8%.
`CC(CO)N1CCS(=O)(=O)CC1` (stereo unspecified) showed an inhibition of -5.6%.
`FC(F)(F)COc1nc(N2CCCCC2)nc(N2CCNCC2)n1` showed an inhibition of -4.2%.
`CCOC(=O)c1[nH]c(C)c(C(=O)OCC(=O)N2c3ccccc3CC2C)c1C` (stereo unspecified) gave an inhibition of 10.7%.
For `CCOC(=O)c1sc2nc(CSCC(=O)OCc3ccc(C(=O)OC)o3)[nH]c(=O)c2c1C`, the inhibition was 54.4% (active).
`O=C(NCCN1CCOCC1)[C@H](Cc1ccccc1)N1C(=O)c2ccccc2C1=O` showed an inhibition of -32.6%.
With `O=C(Nc1ccccc1-c1nnn(CC(=O)N2CCN(c3ccccc3)CC2)n1)c1cccs1` the inhibition was 80.1% (active).
With `c1ccc(Nc2nc(N3CCOCC3)c3ccccc3n2)cc1` the inhibition was 56.9% (active).
`C=CCOc1c2ccc(C(=O)N(CC)c3ccc(OC)cc3)cc2nn1C` was tested, and the inhibition was 47.3%.
Compound `O=C(COc1ccc2c(C(F)(F)F)cc(=O)oc2c1)Nc1ccc2c(c1)OCCO2` has an inhibition of 22.6%.
`COc1ccc(-c2nc(CS(=O)CC(=O)NCc3cccnc3)c(C)o2)cc1OC` (stereo unspecified) gave an inhibition of 47.2%.
`CCOc1ccccc1Nc1nnc(SCC(=O)Nc2cc(C)on2)s1` showed an inhibition of 7.4%.
With `Cc1cccc(-n2c(N)cc(=O)nc2SC(C)C(=O)NC2CCCCC2)c1` (stereo unspecified) the inhibition was 27.7%.
`N#Cc1ccc(C(c2nnnn2CCc2ccccc2)N2CCCCCC2)cc1` (stereo unspecified) gave an inhibition of 8.8%.
Work on `CCOC(=O)Cn1c(=O)oc2cc(S(=O)(=O)NCC3CCCO3)ccc21` (stereo unspecified) yielded an inhibition of 11.7%.
`O=C(NC1CC2CCCC(C1)N2C(=O)N1CCCCC1)C1CCCCC1` (stereo unspecified) showed an inhibition of 25.5%.
`CN1CCN(CC(=O)C23CC4CC(CC(C4)C2)C3)CC1` was tested, and the inhibition was 5.7%.
Work on `CCCCOC(=O)Nc1sc2nc(C)cc(C)c2c1-n1cccc1` yielded an inhibition of 37.4%.
Compound `Cc1c(C(=O)OCC(=O)N(CCC#N)c2ccccc2)oc2c1ccc1ccccc12` has an inhibition of -74.8%.
Compound `Cc1cccc2c1N(CC(=O)OC(C)C)C(=O)C2=O` has an inhibition of 8%.
`COc1ccc(NC(=O)Nc2ccc3nsnc3c2)cc1` was tested, and the inhibition was 23.7%.
Work on `COC(=O)CCNc1ccc2c(c1)OCCO2` yielded an inhibition of -2.2%.
With `Cc1cc(C)n2nc(C(=O)Oc3ccc4c(c3)OCO4)nc2n1` the inhibition was -31.5%.
In the case of `CC(Oc1ccc(-c2ccccc2)c(F)c1)c1ccn(S(=O)(=O)c2cccc3ccccc23)n1` (stereo unspecified), the inhibition is reported as 76.9% (active).
With `CC(C)(C)c1cc(=O)n2c(nc3ccccc32)[nH]1` the inhibition was 52% (active).
With `FC(F)(F)c1cc(-c2cccs2)nc(NCc2ccco2)n1` the inhibition was 60.7% (active).
In the case of `COc1ccc(C(=O)NC(=S)Nc2ccccc2N2CCN(S(C)(=O)=O)CC2)cc1OC`, the inhibition is reported as 54.8% (active).
`CCOC(=O)C1CCCCN1Cc1ccc(OC)c(OC)c1OC` (stereo unspecified) showed an inhibition of 29.7%.
In the case of `Cc1ccc(-n2c(=O)cc(N3CCN(Cc4ccccc4)CC3)[nH]c2=O)cc1`, the inhibition is reported as 22.1%.
For `CC(=O)Nc1ccc(NC(=O)CSCc2cnn(-c3ccccc3)c2-n2cccc2)cc1`, the inhibition was 86.6% (active).
In the case of `Cc1ccccc1OC(=O)Cn1c(C(F)(F)F)nc2ccccc21`, the inhibition is reported as 30.1%.
In the case of `COc1ccccc1-c1nnc(SCC(=O)Nc2ccccc2)o1`, the inhibition is reported as -62.2%.
`O=C1Nc2cc(Cl)c(Cl)cc2N(O)N1c1cc(Cl)cc(Cl)c1` was tested, and the inhibition was 89.3% (active).
In the case of `Cc1nnc(SCCCn2c(N3CCCCC3)nc3c2c(=O)[nH]c(=O)n3C)s1`, the inhibition is reported as 59.5% (active).
`COc1ccc2c(CC(=O)Nc3nnc(C4CC4)s3)coc2c1` gave an inhibition of 24.7%.
For `COc1ccc(C(=O)Nc2cc(C)ccc2NC(=O)COc2ccccc2)cc1`, the inhibition was 6.9%.
For `CCOc1cc(NC(=O)c2ccco2)c(OCC)cc1NC(=O)COc1ccccc1`, the inhibition was 11.6%.
Work on `CCOC(=O)CSc1nccc(N(C)C)c1C#N` yielded an inhibition of -35%.
For `O=C(N1CCOCC1)N1CCOCC1`, the inhibition was -8.2%.
`Cc1cc(C)nc(N2CCN(c3ncnc4c3oc3ccccc34)CC2)n1` was tested, and the inhibition was -20.3%.
Work on `COc1cc(C(=O)Nc2oc(-c3ccccc3)c(-c3ccccc3)c2C#N)cc(OC)c1OC` yielded an inhibition of 43.6%.
In the case of `Cc1ccccc1Nc1nnc(C)c(=O)[nH]1`, the inhibition is reported as 2.7%.
For `CC(=O)N(CN1C(=O)C2CC=CCC2C1=O)c1cccc(Cl)c1` (stereo unspecified), the inhibition was 12.2%.
In the case of `C=CCNc1nnc(C)c2ccccc12`, the inhibition is reported as -15.2%.
Compound `C=CCn1c(N)c(C(=O)OCC(C)C)c2nc3ccccc3nc21` has an inhibition of 28.3%.
`COC(CNC(=O)Cn1ncc2ccsc2c1=O)OC` was tested, and the inhibition was -15.8%.
For `COC(=O)c1ccccc1NC(=O)CN(Cc1ccc(Cl)cc1)S(C)(=O)=O`, the inhibition was 55.5% (active).
In the case of `CC1CCN(c2oc(-c3ccccc3F)nc2C#N)CC1`, the inhibition is reported as 80% (active).
Compound `O=C(Nc1ccc(-c2nnc(-c3ccccc3)o2)cc1)C1CCCO1` (stereo unspecified) has an inhibition of -11.1%.
In the case of `Cc1cc(C)c2c(-n3cccc3)c(C(=O)NNS(=O)(=O)c3ccc(F)cc3)sc2n1`, the inhibition is reported as 98.1% (active).
In the case of `Cc1nc(SCC(=O)c2ccccc2)c([N+](=O)[O-])[nH]1`, the inhibition is reported as 39.1%.
With `CCOc1ccc(OCC)c(-c2c(=O)n(OCc3ccc(Cl)cc3)c3ccccc3[n+]2[O-])c1` the inhibition was 49.9%.
`COCCCNC(=O)c1ccc2c(c1)ncn2-c1ccccc1OC` showed an inhibition of -38.2%.
With `Cc1cc(C(=O)OC(C)C(=O)Nc2cccc(S(=O)(=O)N3CCOCC3)c2)c(C)o1` (stereo unspecified) the inhibition was 97.4% (active).
`CCCCC(=O)N1CC2(C)CN(C(=O)CCCC)CC(C)(C1)C2=O` showed an inhibition of -4%.
In the case of `COc1ccc2[nH]c(=O)c(CN(CC3CCCO3)C(=O)Nc3ccccc3)cc2c1` (stereo unspecified), the inhibition is reported as 19.4%.
Compound `CCCCCCC(=O)Nc1nc(C)c(-c2csc(Nc3cccc(OC)c3)n2)s1` has an inhibition of 19.4%.
Work on `Cc1cccc(NC(=O)C2CCCN2S(=O)(=O)c2ccc(F)cc2)c1C` (stereo unspecified) yielded an inhibition of -147%.
For `NNC(=O)C1CCCn2c1nc1sc3c(c1c2=O)CCCC3` (stereo unspecified), the inhibition was 21.6%.
With `Cc1ccc(-n2nc3c(c2NC(=O)c2ccc4c(c2)OCO4)CSC3)c(C)c1` the inhibition was 1.1%.
For `CC(=O)Nc1cccc(Oc2cc(C#N)c(C#N)cc2N2CCOCC2)c1`, the inhibition was 61.5% (active).
For `Cc1cnc(NC(=O)CSc2nnc(-c3ccc(Cl)cc3Cl)n2N)s1`, the inhibition was 46.7%.
With `COc1ccc(NC(=O)CN2CCN(S(=O)(=O)c3ccc(F)cc3)CC2)cc1Cl` the inhibition was 17.3%.
Compound `O=C1CCCC2=C1C(c1ccccc1)n1c(s/c(=C/c3cccc(F)c3)c1=O)=N2` (stereo unspecified) has an inhibition of 49.7%.
Work on `COc1cc(NS(=O)(=O)c2ccc(NC(C)=O)cc2)cc(OC)c1` yielded an inhibition of 43.7%.
With `Cc1ccc(NC(=O)CN(C)S(=O)(=O)c2cnc[nH]2)cc1C` the inhibition was 93.7% (active).
Work on `O=C(C1CCCO1)N1CCC(c2nc3ccccc3[nH]2)CC1` (stereo unspecified) yielded an inhibition of -3.1%.
